Holding throughout (experiment): NCI-60 one-dose screen, 48 h (100 = growth as untreated, 0 = no growth, -100 = all killed)
In assay [1] the test system is NCI-H226 lung. Particulars: 10 µM.
Assay [2] relates to NCI-H322M lung. The conditions noted are these: 10 µM unless noted.
Assay [3] concerns HOP-62 NSCLC. The conditions noted are these: 10 µM unless noted.
For assay [4], the system named is NCI-H460 lung. Particulars: 10 µM unless noted.
Assay [5] relates to NCI-H522 lung. The conditions noted are these: 10 µM.
Assay [6] deals with A549/ATCC NSCLC. Particulars: 10 µM unless noted.
Assay [7] concerns 786-0 renal. The conditions noted are these: 10 µM unless noted.
The subject of assay [8] is COLO 205 colon. Particulars: 10 µM unless noted.
Assay [9] concerns HOP-92 NSCLC. Particulars: 10 µM unless noted.

This is part of a sample that, as a whole, favours compounds with a hit. Of some 83,000 tested, about 20% had one in any assay.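 Results are percent growth after 48 hours of single-concentration exposure. 100 means growth as in untreated cells, lower positive values show inhibition; negative values down to -100 show cell death.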 Unmarked numbers belong to inactive results. Active and inactive are the calls of the source. Rule for the calls: active = growth percent below 10; inactive = the rest.

Consider 14 compounds from PubChem BioAssay (NCI).

Consider `COc1cc(/C=C/c2cc(/C=C/c3ccc(O)c(OC)c3)n(-c3ccccc3)n2)ccc1O`, for which the growth in [1] was -8.19% (active); in assay [2], -3.64% (active); in assay [3], -67.7% (active); in assay [4] it was 0.0675% (active); in assay [5], -30.2% (active); in assay [6], 8.4% (active). Moreover, the growth is -76.7% (active) in assay [7] and -84.1% (active) in assay [8].
With `Cn1cc(C(=O)NCCC(=N)N)cc1NC(=O)CN=C(N)N`, the growth is 90.7% in [1]; 106% in assay [2]; 85.9% in [3]; 107% in assay [4]; 89.5% in assay [9]; 87.5% in assay [5]. Also, the growth in assay [6] is 99.2%; in assay [7], 85.4%; in [8] it was 103%.
`COc1ccc(-c2nc3sc(C)cn3c2/C=C/C(=O)c2cc(OC)c(OC)c(OC)c2)cc1`: the growth was 76.9% in [1]; 76.1% in assay [2]; 90.1% in assay [3]; 50.5% in assay [4]; 46.2% in [9]; 37.8% in assay [5]. Also, the growth in assay [6] was 57.1%; in assay [7] it was 48.2%; in [8], 67.9%.
On to `Cc1ccc2c(c1)c(Sc1ccc(C(=O)NO)cc1)c1n2CN(C)CC1`, for which the growth in [1] is -0.932% (active); in assay [2] it was 31.1%; in assay [3], 33.7%; in [4] it was 7.16% (active); in assay [9], 27.9%; in assay [6] it was 1.5% (active). The growth in assay [7] was 37.7%; in assay [8] it was 14.1%.
With `Cc1ccc(C(=O)Nc2ccccc2N)cc1`, the growth in assay [1] is 74.5%; in [2], 71.6%; in assay [3], 92.2%; in assay [4], 66%; in assay [5] it was 70%; in [6] it was 90.8%. The growth in [7] is 75.4%; in assay [8], 94.6%.
Turning to `O=C(C[Si](CC(=O)c1cccc(C(F)(F)F)c1)CC(=O)c1cccc(C(F)(F)F)c1)c1cccc(C(F)(F)F)c1`, the growth in assay [1] was 82.9%; in assay [2], 74.5%; in assay [3], 95.6%; in assay [4], 8.35% (active); in assay [9], -27.9% (active); in assay [5], 68.7%. The growth in [6] was 49%; in [7], 75.8%; in assay [8], 98.4%.
Take `CC(C)N1CCN(c2ccc(OC[C@H]3CO[C@](Cn4cncn4)(c4ccc(Cl)cc4Cl)O3)cc2)CC1`: the growth in assay [1] is 93.6%; in assay [2], 106%; in assay [3], 81%; in [4], 103%; in assay [9], 71.2%; in [5], 78%. In addition, the growth in [6] was 89.6%; in [7], 99.2%; in assay [8], 62.9%.
Turning to `Cc1ccc(C)c2c1sc1nc3nc4sc5ccccc5n4c(=N)c3c(=O)n12`, the growth in assay [1] was 115%; in assay [2], 120%; in assay [3] it was 97.3%; in assay [4], 95.5%; in assay [9] it was 72.3%; in assay [5], 116%. In addition, the growth in [6] was 111%; in assay [7] it was 100%; in assay [8], 109%.
As to `COC(=O)c1cc(-c2ccc(C)cc2)n(C(=O)CSc2nc3sc(C(N)=O)c(C)c3c(=O)n2Cc2ccccc2)n1`, the growth in assay [1] was 103%; in [2], 129%; in assay [3], 98.6%; in assay [4] it was 103%; in assay [9], 92.5%; in [5] it was 95%. The growth in assay [6] is 107%; in assay [7], 102%; in assay [8] it was 93.5%.
Consider `CC1=C(C/C=C(\C)CCC[C@H](C)CCC[C@H](C)CCCC(C)C)C(=O)c2ccccc2C1=O`, for which the growth was 110% in assay [1]; 103% in assay [2]; 115% in [3]; 114% in [4]; 111% in [9]; 107% in [5]. Moreover, the results for the growth in assay [6], in assay [7] and in assay [8] were 103%, 103% and 110%, respectively.
Take `COc1cc(C2C3=C(COC3=O)N(CCO)c3cc4c(cc32)OCO4)cc(OC)c1O` (stereo unspecified): the growth is 61.7% in assay [1]; 52.5% in assay [2]; 41.7% in [3]; 16.1% in assay [4]; 66% in assay [9]; -40.7% (active) in assay [5]. The values for the growth in assay [6], in [7] and in assay [8] were 52.1%, 20% and 7.23% (active), respectively.
Regarding `O=[N+]([O-])c1ccc(O)c2ncccc12`, the growth in assay [1] was 81.1%; in [2], 31.6%; in [3], 50.9%; in assay [4], 23.2%; in [9], 67.4%; in [6], 46.6%. Besides, the figures for the growth in [7] and in assay [8] were 66.5% and 80.5%, respectively.
On to `COc1ccc(/C=C2\CN(Cc3cn(CCCNc4ccnc5cc(Cl)ccc45)nn3)C/C(=C\c3ccc(OC)cc3)C2=O)cc1`, for which the growth in assay [1] was 96.7%; in [2], 80.1%; in [3] it was 63.6%; in assay [4], 86.3%; in [9], 53.8%; in assay [5], 87.9%. Also, the growth was 65.7% in assay [6], 76.3% in assay [7] and 81.6% in [8].
`Clc1ccc(Nc2ccnc(N3CCN(c4ccnc5cc(Cl)ccc45)CC3)n2)cc1`: the growth was 62.5% in assay [1]; 48.6% in assay [2]; 47.4% in assay [3]; 48.4% in assay [4]; 35.1% in assay [5]; 48.6% in assay [6]. Further, the growth in [7] is 48.4%; in assay [8], 46.5%.
